Pf Dd2 growth: inhibitors of Plasmodium falciparum Dd2 growth | Potency, µM (series often up to 28.9 µM), inactives show at the highest dose activity, negative = inhibition, most hits filed as inhibitors | P. falciparum Dd2 growth, SYBR Green, 72 h | AID 1347417 | hit rate 4.3% among 120,000; active means well fitted inhibition curve with a large enough effect;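 further: plate controls were DMSO vehicle for no effect and reference drug for full effect; nearly all actives have a fitted effect of over 65% in size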
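Infected erythrocytes (Dd2, 0.3% parasitemia, 2.5% hematocrit final) are added to compound in RPMI-1640/Albumax II medium, grown 72 h at 37C in low oxygen, then lysed with saponin/Triton-X containing SYBR Green and read by fluorescence.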
The depositor's hits bear a star; i = inactive; [ ] = remark or other dose. The full list was thinned out, with hits kept by preference. Potency means the concentration at half of the fitted maximal effect.

SMILES | Pf Dd2 growth
COCc1nnc2n1CCC(NC(=O)CCCc1nc3ccccc3s1)CC2 (stereo not given) | -18%
Cc1nn(CC(=O)NC2CC(c3nnc(CN(C)C)n3C)C2)c(C)c1Cl (stereo not given) | -9%
O=C(O)CNC(=O)CNC(=O)Cn1nc2c(cc1=O)CCCC2 | -6%
CC[C@H]1CN2CC[C@H]1C[C@@H]2CNC(=O)Nc1cccc(C#N)c1 | i
CCn1cc(C(=O)N2C[C@H](c3cccc(OC)c3)[C@@H]3[C@H]2C2CCN3CC2)cn1 | -12%
O=C1CC(c2ccccc2)N(C(=O)C2CC2)CCCN(C(=O)c2cc3ccccc3[nH]2)CCN1 (stereo not given) | 11µM*
CC(C)C[C@@H]1N[C@H](C(=O)N2CCN(C)CC2)Cc2cn(Cc3ccccn3)c3cccc1c23 | i
CC1(C)[C@H](Cc2cc(CO)on2)C[C@@H]1NS(=O)(=O)c1ccc(F)cc1 | -10%[44.1 µM]
CN(C)c1ccc(CN2CCC3(CC2)NC(=O)c2ccccc2O3)cc1 | i
O=C(CCc1nc(-c2ccco2)no1)N[C@@H]1CCOC[C@H]1OCC1CCC1 | -12%
O=C1NCCCCCN(C(=O)c2nccc3ccccc23)[C@H]2CCC[C@@H]12 | i
O=C1NCC2(CCN(Cc3ccc(C(F)(F)F)cc3)CC2)Oc2ccccc21 | -5%
Cc1ccc(C2Cn3nnc(C(=O)N4CCN(C(=O)c5ccccn5)CC4)c3CO2)cc1 (stereo not given) | i
CC(C)N1C(=O)CO[C@H](c2ccc(NC(=O)c3cnccn3)cc2)[C@H]1CO | -18%[44.1 µM]
COc1ccc(-c2nc(C3CC(=O)N(c4ccc(F)c(Cl)c4)C3)no2)cc1 (stereo not given) | 32%
CCn1ccnc1CN1CCC(Oc2ccccc2OC)(C(=O)O)CC1 | -4%
Cn1nc(-c2ccc(F)cc2)cc1[C@H]1CN2CC[C@H]1C[C@@H]2CNC(=O)c1cccs1 | 13µM*
CCCC1=Nc2cc(C(=O)NCc3ccc(OC)cc3)ccc2Sc2ccc(C)cc21 | -2%
O=C(c1c(OCC2CC2)cc(=O)n2c1CCOCC2)N1CCOCC1 | 13%
COc1cccc(-c2cc3c(ccn3C)c(C(=O)NCc3c(C)cc(C)[nH]c3=O)n2)c1 | 10µM*
CN1[C@@H](CCC(=O)NCc2ccccc2)CNC(=O)[C@@H]2[C@H]1CCN2Cc1ncc[nH]1 | 13%[44.1 µM]
COc1ccc(Nc2cc(C)nc(-n3nc(C)cc3C)n2)cc1Cl | 3.5µM*
CCCCN(CC)CCCNC(=O)Cn1ncc2c3ccccc3n(Cc3ccccc3F)c2c1=O | 4µM*
O=C(NCc1ccco1)C1CC(=O)N(c2n[nH]c3cccc(F)c23)C1 (stereo not given) | 6%
COc1ccc(C(=O)N2CC3(CCN(C)CC3)c3cc(OC)c(OCc4ccccc4)cc32)cn1 | i
SMILES | Pf Dd2 growth
Cc1cc(C)cc(-n2c(SCC(=O)N3CCCC3)nc3c([nH]c4ccccc43)c2=O)c1 | 10%
CCCCN1C(=O)[C@@H]2C[C@@H](O)CN2C2(CN(C)C2)C1=O | -16%[44.1 µM]
Cc1ncsc1CCC(=O)N1C[C@@H](c2ccccc2)[C@@H]2[C@H]1C1CCN2CC1 | 2%
CCn1nc(-c2ccccc2CN2CCOCC2)nc1N(C)C | -7%
C#C[C@H]1CN2CC[C@H]1C[C@@H]2CNS(=O)(=O)c1ccc(C)cc1 | -9%[44.1 µM]
Cc1cnc(CC2CCCN(C(=O)c3ccnn3C)C2)n1C(C)C (stereo not given) | -1%
Clc1ccccc1Nc1cnc2ccc(N3CCOCC3)nn12 | -14%[44.1 µM]
CCOc1ccc(-n2c(SCC(=O)NC3CCCCC3)nc3c([nH]c4ccccc43)c2=O)cc1 | -15%
CC[C@H]1CN(C(=O)Nc2cccc(OC)c2)CC[C@H]1CC(=O)NCc1ccccc1 | 13µM*
CCC(=O)Nc1ccc(C2(C(=O)NCC3CC3)CCCCC2)cc1 | -14%
O=C(CCC1N=C2c3ccccc3N=C(SCc3cccc(Cl)c3)N2C1=O)NCc1cccs1 (stereo not given) | 82%
CCCCOc1ccc(CNC(=O)c2ccc(-c3nc(CN4CCc5ccccc54)c(C)o3)cc2)cc1 | -25%
CCC(C)NC(=O)C1COC2(CCC(C)CC2)N1C(=O)c1cccc(C)c1 (stereo not given) | -20%
CC(=O)Nc1ccc(NC(=O)c2ccc3c(c2)CCN3S(=O)(=O)c2ccc(C)cc2)cc1 | 19%
Cc1ccc(S(=O)(=O)N2CCC(n3cnnc3C(C)C)CC2)cc1C | -27%
CCN(CC)S(=O)(=O)c1ccc(C(=O)NCCSc2c(-c3ccc(C)cc3)[nH]c3ccccc23)cc1 | 10µM*
O=C(Cn1cccc1-c1nc(-c2ccc(F)cc2)no1)NC1CCCCC1 | i
CN(CC(=O)N1CC[C@H](N(C)C)[C@H](CCC(=O)O)C1)Cc1ccccc1F | 6%
CS(=O)(=O)N1CCCN(C(=O)c2ccncc2)CCNC(=O)CC1c1ccccc1 (stereo not given) | -16%
O=C(CCC1N=C2c3ccccc3N=C(SCc3ccc(F)cc3)N2C1=O)N1CCN(c2ccccc2)CC1 (stereo not given) | 13µM*
Cc1cc(C(=O)N2CCC3(CC2)CC(N2CCN(c4ccccn4)CC2)CCO3)n[nH]1 (stereo not given) | 0%
Cn1ccc(C(=O)N2CC3ON=C(C(=O)NCc4cccnc4)C3C2)n1 (stereo not given) | 5%
COCCN1C(=O)c2ccccc2C(C(=O)Nc2cc(C)ccc2OC)C12CCCCC2 (stereo not given) | 10µM*
CN1C(=O)CC(C(=O)O)C12CCN(C(=O)C1(c3ccccc3)CC1)CC2 (stereo not given) | 5%
O=S(=O)(c1ccc(Cl)cc1)c1nc(-c2ccccc2Br)oc1NCc1ccccc1 | 10µM*
SMILES | Pf Dd2 growth
CCOC(=O)C1(Cc2ccccc2C)CCCN(Cc2nccn2CC)C1 (stereo not given) | 10µM*
COc1cccc(NS(=O)(=O)c2ccc3c(c2)[C@H]2C=CC[C@H]2[C@@H](c2ccccc2Cl)N3)c1 | 10µM*
COCC1CN(S(=O)(=O)c2cccc(C#N)c2)CC12CCNCC2 (stereo not given) | 13%
Cn1nc(C2CCNCC2)c2c(C(=O)NC3CC3)cc(C3CC3)nc21 | 16%
CCC1(O)CCC12CCN(C(=O)C1CCC1)CC2 (stereo not given) | i
COc1cccc(-c2nc(SCC(=O)Nc3ccc4c(c3)OCCO4)c(-c3ccccc3)[nH]2)c1 | -28%
CC(=O)N(C1CC1)C1CCOC2(CCN(C(=O)c3nccc4ccccc34)CC2)C1 (stereo not given) | -23%
CN1C[C@H](NCc2cnn(C)c2)CCC[C@@H](C(=O)NCc2cc(F)cc(F)c2)CC1=O | 16%[44.1 µM]
COc1ccc(-c2nnc(C[C@@H]3C[C@@H](C(C)C)[C@H](CN4CCN(CCO)CC4)C=C3C)o2)cc1 | -33%
O=C(NCC1CCN(c2cc(-c3ccc(Cl)cc3)[nH]n2)CC1)c1ccc[nH]1 | -15%
COc1ccc(C(=O)NCCSc2c(C)[nH]c3ccccc23)cc1 | -3%
CN(C1CCOCC1)C1CCN(C(=O)c2cccnc2)CC1 | i
COc1cc2c(cc1OCc1ccc(Cl)cc1)N(Cc1ccccc1)CC21CCN(C(C)=O)CC1 | i
CN(C)CCN(C)CC[C@H]1CN(C(=O)c2ccc(F)cc2)CC[C@H]1CC(=O)O | -11%[44.1 µM]
COc1ccccc1N1CCN(C(=O)Cn2c(=O)nc(-c3ccccc3)c3ccccc32)CC1 | 11µM*

From PubChem BioAssay
